Gli-Sufu block – antagonists of Gli-Sufu signaling | inhibition, % at 5 µM | AID 588413 | Sufu-KO-LIGHT fibroblasts, Gli luciferase reporter luminescence | actives 0.74% (n = 340,000);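 active = inhibition above about 55%, limit read from the data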
aSyn 5UTR inh – 5' untranslated region of α-synuclein, MLPCN primary screen. alpha-synuclein 5'UTR reporter, inhibitor activity. inhibition, % (tested at 7.5 µM). actives 0.82% (n = 300,000); in the data active = inhibition above about 60%;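 note: H4 neuroglioblastoma cells stably carrying SNCA 5'UTR luciferase fusion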
Jurkat NFkB inh – inhibitors of the PMA/ionomycin-induced NF-kB reporter in Jurkat cells; PMA/ionomycin-induced NF-kB luciferase reporter, luminescence; inhibition, % at 4 µM; actives 0.53% (n = 330,000); AID 435003; in the data active = inhibition above about 50%
CSC inhib – blocks cancer stem cells | cancer stem cell-like cells viability, luminescence | inhibition, % at 7.5 µM | actives 1.1% (n = 300,000) | AID 2717; in the data active = inhibition above about 75%; tested in HMLE shEcad cells
697 NFkB inh – lowers PMA/ionomycin-induced NF-kB signal in 697 B cells | 697 B-cell NF-kB luciferase reporter, 16 h | inhibition, % at 4 µM | actives 0.33% (n = 330,000) | AID 435022; in the data active = inhibition above about 35%
Mdm2-MdmX inh – human Mdm2/MdmX binding inhibition; O15151+Q00987; SaOS-2 split-luciferase Mdm2/MdmX complementation, luminescence; inhibition, % at 8 µM; actives 3% (n = 330,000); AID 485346;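 active = inhibition of at least 50% at 8 µM in the primary screen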
Target sequence (O15151 whole entry, looked up): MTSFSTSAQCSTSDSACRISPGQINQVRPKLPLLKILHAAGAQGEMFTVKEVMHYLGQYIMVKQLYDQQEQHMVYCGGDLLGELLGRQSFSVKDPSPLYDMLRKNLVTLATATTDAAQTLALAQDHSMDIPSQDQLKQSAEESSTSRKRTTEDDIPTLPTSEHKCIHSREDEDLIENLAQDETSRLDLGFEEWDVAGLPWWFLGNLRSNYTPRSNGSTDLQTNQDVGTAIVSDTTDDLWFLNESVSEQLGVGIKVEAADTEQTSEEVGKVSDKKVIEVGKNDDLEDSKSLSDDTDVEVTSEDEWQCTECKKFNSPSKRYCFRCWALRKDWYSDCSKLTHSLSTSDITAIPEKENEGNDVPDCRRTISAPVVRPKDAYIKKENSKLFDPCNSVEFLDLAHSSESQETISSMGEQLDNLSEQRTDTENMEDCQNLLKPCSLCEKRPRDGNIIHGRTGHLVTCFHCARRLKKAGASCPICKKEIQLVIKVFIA
Target sequence (Q00987 whole entry, looked up): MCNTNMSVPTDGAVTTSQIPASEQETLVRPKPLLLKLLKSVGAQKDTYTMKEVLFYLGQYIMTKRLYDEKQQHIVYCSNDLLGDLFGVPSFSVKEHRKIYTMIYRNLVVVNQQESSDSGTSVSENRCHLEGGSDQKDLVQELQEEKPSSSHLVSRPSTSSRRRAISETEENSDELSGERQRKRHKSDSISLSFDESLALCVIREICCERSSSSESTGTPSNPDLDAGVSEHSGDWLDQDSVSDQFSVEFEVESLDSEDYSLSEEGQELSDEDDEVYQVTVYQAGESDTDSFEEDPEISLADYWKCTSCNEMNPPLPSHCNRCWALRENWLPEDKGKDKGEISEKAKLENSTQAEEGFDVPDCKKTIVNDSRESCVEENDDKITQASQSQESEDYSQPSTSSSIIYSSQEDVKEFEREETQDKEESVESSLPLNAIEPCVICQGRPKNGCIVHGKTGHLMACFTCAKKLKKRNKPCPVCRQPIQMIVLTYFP
Numbers stand for hits. A selection: hits, their analogues and other compounds. The true share with any hit is near 4.5%.

O=C(NCCC1=CCCCC1)c1c(O)nc2ccccn2c1=O was read as Gli-Sufu block inactive, aSyn 5UTR inh inactive, Jurkat NFkB inh inactive, CSC inhib inactive, 697 NFkB inh inactive and Mdm2-MdmX inh inactive.
For COc1cc2c(cc1OC)CC(=O)NC=C2 the results were Gli-Sufu block inactive, aSyn 5UTR inh inactive, Jurkat NFkB inh inactive, CSC inhib inactive, 697 NFkB inh inactive and Mdm2-MdmX inh inactive.
Cc1csc(NC(=O)c2ccc(N3CCCC3=O)cc2)n1 was read as Gli-Sufu block inactive, aSyn 5UTR inh 101, Jurkat NFkB inh inactive, CSC inhib inactive, 697 NFkB inh inactive and Mdm2-MdmX inh inactive.
For O=C(NCCCN1CCCC1)Nc1ccccc1[N+](=O)[O-] the results were Gli-Sufu block inactive, aSyn 5UTR inh inactive, Jurkat NFkB inh inactive, CSC inhib inactive, 697 NFkB inh inactive and Mdm2-MdmX inh inactive.
`O=C(CCC(=O)N1CCN(c2ccc(O)cc2)CC1)c1ccc(Br)cc1` gave aSyn 5UTR inh inactive, Jurkat NFkB inh inactive, CSC inhib 101.1, 697 NFkB inh inactive and Mdm2-MdmX inh inactive.
O=C(N/N=C/c1cc(Cl)cc([N+](=O)[O-])c1O)NC12CC3CC(CC(C3)C1)C2 was read as Gli-Sufu block inactive, aSyn 5UTR inh inactive, Jurkat NFkB inh inactive, CSC inhib 82, 697 NFkB inh inactive and Mdm2-MdmX inh inactive.
`CCn1nnc2cc(C(=O)O)ccc21` gave Gli-Sufu block inactive, aSyn 5UTR inh inactive, Jurkat NFkB inh inactive, CSC inhib inactive, 697 NFkB inh inactive and Mdm2-MdmX inh inactive.
Screening Cc1ccc2nc(NC(=O)CCCc3nc4ccccc4s3)sc2c1 returned Gli-Sufu block inactive, aSyn 5UTR inh inactive, Jurkat NFkB inh inactive, CSC inhib inactive, 697 NFkB inh inactive and Mdm2-MdmX inh inactive.
For CC(C)Nc1nc(NC(C)C)nc(SCCOC(=O)Nc2ccc(Cl)cc2Cl)n1 the results were Gli-Sufu block inactive, aSyn 5UTR inh inactive, Jurkat NFkB inh inactive, CSC inhib 90.3, 697 NFkB inh inactive and Mdm2-MdmX inh inactive.
Nc1ccc(C#Cc2ccccc2)cc1 was read as Gli-Sufu block inactive, aSyn 5UTR inh inactive, Jurkat NFkB inh inactive, CSC inhib inactive, 697 NFkB inh inactive and Mdm2-MdmX inh inactive.
Cc1ccc(NC(=O)Nn2cnnc2)cc1Cl was read as Gli-Sufu block inactive, aSyn 5UTR inh inactive, Jurkat NFkB inh inactive, 697 NFkB inh inactive and Mdm2-MdmX inh inactive.
For COc1ccc(NC(=O)CN(C)S(=O)(=O)c2ccc3[nH]c(=O)oc3c2)cc1 the results were aSyn 5UTR inh inactive, Jurkat NFkB inh inactive, CSC inhib inactive, 697 NFkB inh inactive and Mdm2-MdmX inh inactive.
`O=C(OC[C@H]1O[C@@H](OC(=O)c2cc(O)c(O)c(OC(=O)c3cc(O)c(O)c(O)c3)c2)[C@H](OC(=O)c2cc(O)c(O)c(OC(=O)c3cc(O)c(O)c(O)c3)c2)[C@@H](OC(=O)c2cc(O)c(O)c(OC(=O)c3cc(O)c(O)c(O)c3)c2)[C@@H]1OC(=O)c1cc(O)c(O)c(OC(=O)c2cc(O)c(O)c(O)c2)c1)c1cc(O)c(O)c(OC(=O)c2cc(O)c(O)c(O)c2)c1` gave CSC inhib 90.0.
Screening O=C(NCCN1CCOCC1)NC1(C(F)(F)F)Oc2ccc(Cl)cc2O1 (stereo not drawn) returned Gli-Sufu block inactive, aSyn 5UTR inh inactive and CSC inhib inconclusive.
CC1CCCC(C)N1C(=O)CSc1ncccn1 (stereo not drawn) was read as Gli-Sufu block inactive, aSyn 5UTR inh inactive, Jurkat NFkB inh inactive, CSC inhib inactive, 697 NFkB inh inactive and Mdm2-MdmX inh inactive.
CN(C)S(=O)(=O)c1ccc(N2CCCC2)c(C(=O)Nc2nccs2)c1 was read as Gli-Sufu block inactive, Jurkat NFkB inh inactive, CSC inhib inactive, 697 NFkB inh inactive and Mdm2-MdmX inh inactive.
Screening CN(C)c1ccc(C=c2c3ccccc3n3c2c2c([n+]3C)CCCC2)cc1 returned Gli-Sufu block 88.8.
For C/C(=N\NC(=O)c1ccccc1NC(=O)c1ccc(Cl)cc1)c1ccncc1 the results were Gli-Sufu block inactive, aSyn 5UTR inh inactive, Jurkat NFkB inh inactive, CSC inhib 136, 697 NFkB inh inactive and Mdm2-MdmX inh inactive.
`COc1ccc(NC(=O)COC(=O)CO/N=C(\C)c2ccc3c(c2)OCO3)cc1S(N)(=O)=O` gave Gli-Sufu block inactive, Jurkat NFkB inh inactive, CSC inhib inactive, 697 NFkB inh inactive and Mdm2-MdmX inh inactive.
`Cc1cc(OCC(=O)Nc2ccc(S(=O)(=O)NC3=NCCCCC3)cc2)c(C(C)C)cc1Cl` gave Gli-Sufu block inactive, aSyn 5UTR inh inactive, Jurkat NFkB inh inactive, CSC inhib 85.0, 697 NFkB inh inactive and Mdm2-MdmX inh inactive.
Screening O=C(NNC(=O)c1ccc(Br)s1)c1ccc(F)c(S(=O)(=O)N2CCOCC2)c1 returned Gli-Sufu block inactive, Jurkat NFkB inh inactive, 697 NFkB inh inactive and Mdm2-MdmX inh inactive.
For Cc1ccccc1-c1nc(CN2CCC(C(=O)NC3CCCCC3)CC2)c(C)o1 the results were Gli-Sufu block inactive, aSyn 5UTR inh inactive, Jurkat NFkB inh inactive, CSC inhib inactive, 697 NFkB inh inactive and Mdm2-MdmX inh inactive.
Screening OCCN1CCN(CCCc2c3c(cc4c2CCC4)CCC3)CC1 returned Gli-Sufu block inactive, aSyn 5UTR inh inactive, Jurkat NFkB inh inactive, CSC inhib 95, 697 NFkB inh inactive and Mdm2-MdmX inh inactive.
CC1(C)CC[C@]2(C(=O)n3ccnc3)CC[C@]3(C)[C@H](C(=O)C=C4[C@@]5(C)C=C(C#N)C(=O)C(C)(C)[C@@H]5CC[C@]43C)[C@@H]2C1 was read as Gli-Sufu block 93.5.
Cc1cc(NC(=O)C2CC(c3cccc(Br)c3)=NO2)no1 (stereo not drawn) was read as Gli-Sufu block inactive, aSyn 5UTR inh inactive, Jurkat NFkB inh inactive, CSC inhib inactive, 697 NFkB inh inactive and Mdm2-MdmX inh inactive.
Screening CCOC(=O)C1=C(N)Oc2cc(O)ccc2C1c1cccnc1 (stereo not drawn) returned Gli-Sufu block inactive, aSyn 5UTR inh inactive, Jurkat NFkB inh inactive, CSC inhib inactive, 697 NFkB inh inactive and Mdm2-MdmX inh inactive.
For Cc1cc(C(=O)OCC(=O)N2CCc3ccccc32)ccc1[N+](=O)[O-] the results were Gli-Sufu block inactive, Jurkat NFkB inh inactive, 697 NFkB inh inactive and Mdm2-MdmX inh inactive.
CCN1CCS/C1=C/C=C/C1=[N+](CC)CCS1 was read as Gli-Sufu block 81.6, aSyn 5UTR inh inactive and CSC inhib inactive.
For Cc1ccc(NNC(=O)C(O)(c2cccc(C(F)(F)F)c2)c2cccc(C(F)(F)F)c2)cc1 the results were Gli-Sufu block inactive, aSyn 5UTR inh inactive, Jurkat NFkB inh inactive, CSC inhib 98.9, 697 NFkB inh inactive and Mdm2-MdmX inh inactive.
Screening Cc1ccc(NCC(=O)N2CCN(S(=O)(=O)c3ccccc3)CC2)cc1F returned Gli-Sufu block inactive, Jurkat NFkB inh inactive, 697 NFkB inh inactive and Mdm2-MdmX inh inactive.
For O=C(CCS(=O)(=O)c1ccccc1)Nc1cccc(-c2nc3ccccc3s2)c1 the results were Gli-Sufu block inactive, aSyn 5UTR inh inactive, Jurkat NFkB inh inactive, CSC inhib inactive, 697 NFkB inh inactive and Mdm2-MdmX inh inactive.
CC1(C)Cc2c(sc(NC(=O)COc3ccc(Cl)cc3Cl)c2C(N)=O)C(C)(C)N1 was read as Gli-Sufu block inactive, aSyn 5UTR inh 62.1, Jurkat NFkB inh inactive, CSC inhib inactive, 697 NFkB inh inactive and Mdm2-MdmX inh inactive.

Bioassay records from PubChem.
